The record followed here is PubChem BioAssay AID1210 (NMMLSC, 2008).

The target in the experiment is Estrogen receptor beta (Homo sapiens) (UniProt Q92731). Briefly: displacement of fluorescent estrogen from ERbeta – cell-based, Cos7 ERbeta-GFP, flow cytometry, primary screen (AID 1210).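 Note: 0% = DMSO vehicle wells and 100% = complete loss of labeled estradiol signal.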 The note with it: fluorescent estrogen binding, ligand binding inhibition, at 0.1 µM, stronger effect = higher value. Background: Flow cytometry measures light scatter and fluorescence of single cells or particles in a stream.
Chain of Estrogen receptor beta (Homo sapiens) (Q92731 whole entry, looked up): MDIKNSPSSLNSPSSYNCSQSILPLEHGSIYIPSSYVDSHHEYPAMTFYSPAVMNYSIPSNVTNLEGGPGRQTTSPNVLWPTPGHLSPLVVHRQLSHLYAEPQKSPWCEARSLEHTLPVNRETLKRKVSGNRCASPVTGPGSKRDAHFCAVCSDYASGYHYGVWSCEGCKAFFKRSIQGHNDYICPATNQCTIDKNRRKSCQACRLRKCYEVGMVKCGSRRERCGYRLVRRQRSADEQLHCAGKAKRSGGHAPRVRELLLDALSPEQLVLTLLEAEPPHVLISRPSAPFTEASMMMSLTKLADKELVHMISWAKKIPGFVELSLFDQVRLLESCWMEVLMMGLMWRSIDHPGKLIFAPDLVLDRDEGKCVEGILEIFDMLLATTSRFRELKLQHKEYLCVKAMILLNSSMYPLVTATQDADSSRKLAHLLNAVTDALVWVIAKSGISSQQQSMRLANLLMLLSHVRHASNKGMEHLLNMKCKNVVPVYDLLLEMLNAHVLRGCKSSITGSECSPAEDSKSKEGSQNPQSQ
By inhibition is commonly meant the drop in the measured response relative to a control, in per cent. With `CC1(C)N=C(N)N=C(N)N1c1ccc(C(=O)O)cc1`, the inhibition worked out at 11%.
Next, `CCOc1cc(N2CCOCC2)c(OCC)cc1NC(=O)c1cc(-c2ccco2)nc2ccccc12`: 48%; `COc1ccc(-c2cn3c(C)c(C(=O)Nc4ccncc4)sc3n2)cc1`: 19%; `CCN1CCN(Cc2c(O)c(Cl)cc3c(C)cc(=O)oc23)CC1`: 8%.
Next, `CCN(c1ccccc1)S(=O)(=O)c1ccc2[nH]cc(C(=O)NCCOC)c(=O)c2c1`: 30%; `Cc1ccnc(NS(=O)(=O)c2ccc(NC(=O)Cc3cccs3)cc2)n1`: 47%.
For `COc1ccc(N2Cc3cccc(C(=O)O)c3C2=O)cc1` the value was 32%.
As to `O=C1Nc2ccccc2SC(c2ccccc2)C1O` (stereo not drawn), the inhibition came out at 26%.
Next, `COc1ccc(NC(=O)CN(c2ccccc2)S(=O)(=O)N(C)C)cc1OC`: 15%; `C[C@]12CC[C@@H]3c4ccc(O[C@@H]5O[C@H](C(=O)O)[C@@H](O)[C@H](O)[C@H]5O)cc4CC[C@H]3[C@@H]1C[C@@H](O)[C@@H]2O`: 15%; `CCCCn1c(=O)[nH]c2nc3cc(N)ccc3nc2c1=O`: 16%.
Turning to `CC(C)CN(C(=O)COC(=O)c1cc2c(s1)CCC2)C1CCS(=O)(=O)C1` (stereo not drawn), the inhibition worked out at 28%.
For `C[C@]12CC[C@@H]3c4ccc(O)cc4C(=O)C[C@H]3[C@@H]1CC[C@@H]2O` the value was 89%; for `NC(=O)c1oc2ccccc2c1NC(=O)c1nc2ccccc2s1`, 10%; for `COc1cc(O)c2c(=O)c3c(OC)c(O)ccc3oc2c1`, 25%.
Next, `Nc1ccc(N2CCN(C(=O)c3ccco3)CC2)cc1`: 25%; `Cc1nn(-c2ccccc2)c2sc(C(=O)c3c(N)n(C)c(=O)n(C)c3=O)cc12`: 32%.
With `COc1ccc(-c2ccc(=O)[nH]n2)cc1`, the inhibition is 16%.
The molecule `O=C(COC(=O)c1ccccc1Oc1ccccc1)NCc1ccco1` displayed an inhibition of 65%.
Next, `CC1Cc2ccccc2N1C(=O)CSc1nnc(-c2ccc(S(=O)(=O)N3CCCC3)cc2)o1` (stereo not drawn): 19%.
For `COCCOC(=O)c1[nH]c2c(c1C)C(=O)CC(c1ccco1)C2` (stereo not drawn) the value was 26%; for `Cn1ccnc1SCC(=O)Nc1ccc2nc(SCC(=O)NC3CC3)sc2c1`, 38%.
Next, `O=C1N/C(=C\c2ccc(O)cc2)C(=O)c2ccccc21`: 1%.
In the case of `Cc1cc(C)c(S(=O)(=O)/N=C2\C=CC(=O)C(Cl)=C2)c(C)c1`, the inhibition amounted to 16%.
Next, `O=c1[nH]cnc2c1sc1nc3c(c(-c4ccc(Cl)cc4)c12)CCC3`: 19%.
For `Cc1ccc(-c2n[nH]c(=S)n2/N=C/C=C\c2ccccc2[N+](=O)[O-])cc1` the value was 4%; for `CCCc1nnc2n1N=C(c1ccc(-c3cc(Cl)ccc3Cl)o1)CS2`, 48%.
For `Cc1cc(O)ccc1C1(c2ccc(O)cc2C)OC(=O)c2ccccc21` the value was 10%; for `Nc1ccc(-n2cnc3cc([N+](=O)[O-])ccc32)cc1`, 12%.
The molecule `O=c1nc2s/c(=C\c3ccco3)c(=O)n2nc1Cc1ccc(F)cc1` registered an inhibition of 35%.
Next, `Cc1ccc(OCCN2CCN(CC(O)Cn3c4ccccc4c4ccccc43)CC2)cc1` (stereo not drawn): 31%; `Cc1ccc(S(=O)(=O)N2CCCCC2)cc1C(=O)Nc1ncn[nH]1`: 23%.
For `CCN1CCc2nc(NC(=O)Cc3ccc4c(c3)OCCO4)sc2C1` the value was 4%.
For `COc1ccc(NC(=O)C(c2ccccc2)N(C)C(=O)c2ccc(=O)[nH]c2)cc1` (stereo not drawn) the value was 56%; for `O=C(CSc1nnc(-c2ccc(O)cc2)n1Cc1ccccc1)NNC(=O)c1ccc(Br)cc1`, 30%; for `COc1ccc(/C=N/NC(=O)c2nc(-c3ccccc3)n(-c3ccccc3)n2)c(O)c1`, 33%.
On to `COc1ccc(C2Nc3ccccc3C(=O)N2c2ccc(C)cc2)cc1Cn1cc([N+](=O)[O-])cn1` (stereo not drawn), for which the inhibition turned out to be 2%.
For `O=C(Nc1nc(-c2nc3ccccc3s2)cs1)C1COc2ccccc2O1` (stereo not drawn) the value was 2%.
